Assay outcomes as filed in PubChem BioAssay.
Hits are enriched below; roughly 10% of the tested compounds scored in any of these assays.
SW480 rerep: induces DNA re-replication in SW480 colon adenocarcinoma cells; SW480 DNA re-replication, Hoechst DNA content imaging, 48 h; Potency, µM (doses to about 46.1 µM), hits mostly activators; 340,000 tested, 1.8% active; note: nearly all actives have a fitted effect of over 55% in size
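Cells (250 per well) received 23 nL compound or DMSO by pin tool and were kept 48 hr at 37 C, 5% CO2. Nuclei were then stained with Hoechst for 40 min and scanned for DNA content.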
VP16 counter: counter-screen for ROR gamma inhibitors: Gal4-VP16 reporter | Drosophila S2 Gal4-VP16 UAS-luciferase, luminescence, 20 h | Potency, µM (top dose mostly 53.6 µM), hits mostly inhibitors | 310,000 tested, 3.5% active;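 note: Gal4-VP16 expression switched on by copper sulfate through the metallothionein promoter; nearly all actives have a fitted effect of over 50% in size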
ELG1 DNA repair: inhibitors of ELG1-dependent DNA repair in HEK293T cells | 330,000 tested, 2.3% active | AID 504467 | HEK293T ELG1-luciferase reporter, luminescence, 16 h; DNA damage induced by 5-fluorouridine | Potency, µM (titrated, usually from 46.1 µM), actives largely listed as inhibitors; note: nearly all actives have a fitted effect of over 55% in size
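Cells (2,000 per well) received 5-fluorouridine plus test compound or DMSO and were incubated 16 hr at 37 °C, 5% CO2. Luciferase activity was read by luminescence 30 min after ONE-Glo addition; signal suppression marked inhibition of damage-induced ELG1 function.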
RORgamma inh: blocks mouse ROR gamma transcriptional activity; Drosophila S2 Gal4-RORgamma UAS-luciferase reporter, 20 h; Potency, µM (titrated, usually from 53.6 µM), usual class: inhibitors; 310,000 tested, 5.4% active; note: nearly all actives have a fitted effect of over 60% in size
Target sequence (P51450 whole entry, looked up, the tested form may be a part): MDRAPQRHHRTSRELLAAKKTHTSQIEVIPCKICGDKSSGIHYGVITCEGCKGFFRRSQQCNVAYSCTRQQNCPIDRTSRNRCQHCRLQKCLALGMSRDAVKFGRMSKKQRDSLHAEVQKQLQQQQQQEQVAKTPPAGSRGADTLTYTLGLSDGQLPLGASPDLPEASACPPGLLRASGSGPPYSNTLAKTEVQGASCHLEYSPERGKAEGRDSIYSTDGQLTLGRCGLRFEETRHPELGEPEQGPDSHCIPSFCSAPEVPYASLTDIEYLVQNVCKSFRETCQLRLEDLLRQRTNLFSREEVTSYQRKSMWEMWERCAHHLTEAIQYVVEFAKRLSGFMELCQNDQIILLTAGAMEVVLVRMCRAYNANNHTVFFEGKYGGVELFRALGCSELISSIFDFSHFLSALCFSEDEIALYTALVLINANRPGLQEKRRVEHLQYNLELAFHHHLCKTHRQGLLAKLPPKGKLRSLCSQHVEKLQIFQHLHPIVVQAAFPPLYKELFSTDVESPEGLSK
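Read-out: Photinus luciferase luminescence; inhibitors lower reporter signal. Insect Schneider cells with Gal4-ROR gamma fusion under metallothionein promoter, UAS reporter; 700 uM final copper sulfate induction, 20 hr, ambient temperature.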
MCF10A rereplic: inducers of DNA re-replication in MCF 10A breast cells; Potency, µM (titrated, usually from 46.1 µM), hits mostly activators; MCF 10A DNA re-replication, Hoechst nuclear intensity, 48 h; AID 624296; 350,000 tested, 2.9% active; note: nearly all actives have a fitted effect of over 50% in size
Numbers stand for hits; [ ] = remark or other dose. Calls come from the whole dose curve; as a rule, active = well fitted curve in the direction sought with a large enough effect; inconclusive = small, poorly fitted or top-dose-only effect, or another doubt; inactive = no such curve, though single readings can be large; an effect the other way counts as inactive or inconclusive.

How did Cc1csc(NC(=O)c2ccc(S(=O)(=O)N(C)c3ccccc3)cc2)n1 do in these assays?
SW480 rerep: inactive; VP16 counter: inactive; ELG1 DNA repair: 23µM; RORgamma inh: inactive; MCF10A rereplic: inconclusive

Results for O=C(CN1CCN(S(=O)(=O)N2CCOCC2)CC1)Nc1cc(Cl)ccc1Cl ?
SW480 rerep: inactive; VP16 counter: inactive; ELG1 DNA repair: 21µM; RORgamma inh: inactive; MCF10A rereplic: inactive

How did CCN(CC)c1ccc(/C=N/N2CC(=O)NC2=S)cc1 do in these assays?
SW480 rerep: inconclusive; ELG1 DNA repair: inactive; MCF10A rereplic: inconclusive

How did Cc1oc(-c2ccccc2Cl)nc1CSCC(=O)O do in these assays?
SW480 rerep: inactive; VP16 counter: 7.9µM; ELG1 DNA repair: inactive; RORgamma inh: inactive; MCF10A rereplic: inactive

What do the screens show for `CN(Cc1ccnc2ccccc12)C(=O)C1CCC(=O)N(Cc2ccccc2F)C1` (centres undefined)?
SW480 rerep: inactive; VP16 counter: inactive; ELG1 DNA repair: inactive; RORgamma inh: inactive; MCF10A rereplic: inactive

How did CC(C)CNC(=O)COC(=O)c1c2c(nc3ccccc13)/C(=C/c1cccs1)CC2 do in these assays?
SW480 rerep: 3.66µM; VP16 counter: inconclusive; ELG1 DNA repair: inconclusive; RORgamma inh: inactive; MCF10A rereplic: 3.26µM

What do the screens show for `CCOc1ccccc1-n1c(CN2CCN(C(=O)c3ccco3)CC2)nc2ccccc2c1=O`?
SW480 rerep: inactive; VP16 counter: inactive; ELG1 DNA repair: inactive; RORgamma inh: inactive; MCF10A rereplic: 3.66µM

What do the screens show for `COc1ccc(CN(C)C(=O)COC(=O)c2cc([N+](=O)[O-])ccc2N2CCCC2)c(OC)c1OC`?
SW480 rerep: inactive; ELG1 DNA repair: 14.6µM; MCF10A rereplic: inactive

What do the screens show for `Cc1cc(C)c(NC(=S)N(C)C)cc1C`?
SW480 rerep: inactive; VP16 counter: inactive; ELG1 DNA repair: inactive; RORgamma inh: 7.9µM; MCF10A rereplic: inactive

What do the screens show for `COc1cc(C)c2c(c1OC)C(=O)CC2`?
SW480 rerep: inactive; MCF10A rereplic: inactive

Results for Cc1ccc(NC(=O)N2CCCC2C(=O)NCc2ccccc2Cl)cc1 (centres undefined) ?
SW480 rerep: inactive; VP16 counter: inactive; ELG1 DNA repair: inactive; RORgamma inh: inactive; MCF10A rereplic: inactive

What do the screens show for `O=C(NCC1CCCO1)C(=O)N/N=C/c1cc(Cl)ccc1O` (centres undefined)?
SW480 rerep: 15µM; VP16 counter: inconclusive; ELG1 DNA repair: inconclusive; RORgamma inh: 13µM; MCF10A rereplic: inactive

Results for O=C(Nc1ccccc1F)c1ccc([N+](=O)[O-])s1 ?
SW480 rerep: 14.6µM; VP16 counter: inactive; ELG1 DNA repair: 23.1µM; RORgamma inh: 12.6µM; MCF10A rereplic: inconclusive

Results for CC(CN1CCOCC1)OC(=O)c1cccc(Cl)c1 (centres undefined) ?
SW480 rerep: inactive; VP16 counter: inactive; ELG1 DNA repair: inactive; RORgamma inh: inactive; MCF10A rereplic: inactive

How did CC(=O)c1cccc(NC(=O)c2ccc(N(Cc3ccccc3C)S(C)(=O)=O)cc2)c1 do in these assays?
SW480 rerep: inactive; VP16 counter: inactive; ELG1 DNA repair: 26µM; RORgamma inh: inconclusive; MCF10A rereplic: inconclusive

How did CSc1ccccc1C(=O)Nc1ccc2c(c1)OCCO2 do in these assays?
SW480 rerep: inactive; VP16 counter: inactive; RORgamma inh: inactive; MCF10A rereplic: inactive

How did COc1ncc2nc(CCc3ccccc3)c(=O)n(CCC#N)c2n1 do in these assays?
VP16 counter: inactive; RORgamma inh: inactive

What do the screens show for `Cc1ccsc1/C=N/Nc1nc2ccccc2[nH]1`?
SW480 rerep: inactive; VP16 counter: 1.4µM; ELG1 DNA repair: inconclusive; RORgamma inh: 1.4µM; MCF10A rereplic: inactive

Results for CCC(CC)c1nnc(NC(=O)c2cccc(S(=O)(=O)N3CCc4ccccc43)c2)s1 ?
SW480 rerep: inconclusive; VP16 counter: inconclusive; ELG1 DNA repair: inactive; RORgamma inh: 16µM; MCF10A rereplic: 4.6µM

What do the screens show for `O=C(CN1CCN(CC(=O)Nc2ccc(F)cc2)CC1)NCC1(N2CCOCC2)CCCCC1`?
SW480 rerep: inactive; ELG1 DNA repair: inactive; MCF10A rereplic: inactive

What do the screens show for `COc1cc(C(=O)O/N=C2/C=CC(=O)C(C)=C2C)cc(OC)c1OC`?
SW480 rerep: 16µM; VP16 counter: 4.5µM; ELG1 DNA repair: inactive; RORgamma inh: 3.5µM; MCF10A rereplic: 23µM

How did CC(C)CCN1CCN(CCCn2cccn2)CC1CCO (centres undefined) do in these assays?
SW480 rerep: inactive; VP16 counter: inactive; ELG1 DNA repair: inactive; RORgamma inh: inactive; MCF10A rereplic: inactive

Results for COc1cccc(-n2c(CN3CCN(c4ccc(C)cc4)C(C)C3)nc3ccc([N+](=O)[O-])cc3c2=O)c1 (centres undefined) ?
SW480 rerep: inactive; VP16 counter: inactive; ELG1 DNA repair: inconclusive; RORgamma inh: inactive[10 µM]; MCF10A rereplic: inactive

What do the screens show for `CCCCCn1c(=O)[nH]c2cc(C(=O)NCc3ccc4c(c3)OCO4)ccc2c1=O`?
SW480 rerep: inactive; VP16 counter: inactive; ELG1 DNA repair: inactive; RORgamma inh: inactive; MCF10A rereplic: inactive

Results for CCCCCCNC(=O)CNC(=S)N(Cc1cccs1)C1CCCCC1 ?
SW480 rerep: inactive; VP16 counter: inconclusive; ELG1 DNA repair: inconclusive; RORgamma inh: inconclusive; MCF10A rereplic: inconclusive

What do the screens show for `CC(C)(C)c1ccc(-c2cc(C(=O)NNC(=O)Nc3ccccc3)c3ccccc3n2)cc1`?
SW480 rerep: inconclusive; VP16 counter: inconclusive; ELG1 DNA repair: inconclusive; RORgamma inh: 1µM; MCF10A rereplic: inconclusive

How did CC(CC(=O)Nc1ccc(Cl)c(S(=O)(=O)N2CCOCC2)c1)c1ccccc1 (centres undefined) do in these assays?
SW480 rerep: inactive; ELG1 DNA repair: 8.2µM; MCF10A rereplic: inconclusive

Results for COC(=O)N/N=C/c1ccccc1OCc1ccccc1 ?
SW480 rerep: inactive; VP16 counter: inactive; ELG1 DNA repair: inactive; RORgamma inh: inconclusive; MCF10A rereplic: inactive

Results for Cc1ccccc1-c1nc(CS(=O)CC(=O)NCc2ccccc2)c(C)o1 (centres undefined) ?
SW480 rerep: inactive; VP16 counter: inactive; ELG1 DNA repair: inactive; RORgamma inh: inactive; MCF10A rereplic: inactive

What do the screens show for `COc1cccc(CNC(=O)C(c2ccc(Cl)cc2)C(C)C)c1` (centres undefined)?
SW480 rerep: inconclusive; VP16 counter: inactive; ELG1 DNA repair: inactive; RORgamma inh: inactive; MCF10A rereplic: inactive

Results for O=S(=O)(c1ccc(Cl)s1)N1CCN(c2ncccn2)CC1 ?
SW480 rerep: inactive; VP16 counter: inactive; ELG1 DNA repair: inactive; RORgamma inh: inactive; MCF10A rereplic: 18µM

Results for Cc1ccc2c(c1)nnn2C1CCN(C(=O)Nc2ccccc2C)CC1 ?
SW480 rerep: inactive; VP16 counter: inactive; ELG1 DNA repair: inactive; RORgamma inh: inactive; MCF10A rereplic: inactive

How did CCNC(=S)N/N=C/c1cccc(/C=N/NC(=S)NCC)c1 do in these assays?
SW480 rerep: inactive; VP16 counter: inactive; ELG1 DNA repair: inactive; RORgamma inh: inconclusive; MCF10A rereplic: inactive

What do the screens show for `COCCCNC(=O)CN(c1ccc(F)cc1)S(=O)(=O)c1ccc2c(c1)OCCO2`?
SW480 rerep: inactive; VP16 counter: inactive; ELG1 DNA repair: inactive; RORgamma inh: inactive; MCF10A rereplic: inactive
